Test [1] can be described thus: optical density shifts of acrAB sulA E. coli – strain DRC41, OD650, 48 h, E. coli filamentation inducer project, primary screen (AID 1152).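 Also: E. coli MC1000 strain DRC41 lacking acrAB efflux pump and sulA.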 As to conditions: higher = more signal, called active from +8 up or from −8 down.
A short description of test [2]: probe aLefty1 binding on compound microarray – biochemical, small-molecule microarray, 635/667 nm fluorescence, primary screen (AID 1153).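 Also: score merges spot fluorescence with signal-to-noise ratio from the scanned slide images.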 As to conditions: higher = more signal.
A short description of test [3]: plasmodial surface anion channel blockers, osmotic lysis – cell-based, P. falciparum Indochina, OD700, 1 h, primary screen (AID 1154). As to conditions: P. falciparum Indochina infected RBC osmotic lysis, higher = more signal, called active from +8 up or from −8 down.
Test [4] in a line: plasmodial surface anion channel blockers, osmotic lysis – cell-based, P. falciparum Indochina, OD700, 2 h, primary screen (AID 1155).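 Also: lysis reports solute entry through the parasite surface anion channel PSAC.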 As to conditions: P. falciparum Indochina infected erythrocytes, higher = more signal, called active from +8 up or from −8 down.
Test [5] can be described thus: changes in parasitized red cell lysis, either direction – P. falciparum Indochina, OD700, 3 h, PSAC antagonist project, primary screen (AID 1156). As to conditions: P. falciparum-infected erythrocytes, osmotic lysis, higher = more signal, called active from +8 up or from −8 down.
Test [6] can be described thus: plasmodial surface anion channel blockers, osmotic lysis – cell-based, P. falciparum Indochina, OD700, 18 h, primary screen (AID 1157). The conditions noted are these: P. falciparum Indochina infected erythrocytes, osmotic lysis OD700, 18 h; higher = more signal, called active from +8 up or from −8 down.
A short description of test [7]: S6 kinase pathway phospho-S6 level changes – cell-based, A549, cytoblot, luminescence, serum-stimulated, primary screen (AID 1158).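 Also: serum-stimulated A549 lung adenocarcinoma cells; signal is phosphorylated S6 detected by cytoblot immunostaining with HRP secondary.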 The conditions noted are these: 5 h, higher = more signal.
In test [8] the target is NADPH oxidase 2 (Homo sapiens) (UniProt P04839). Nature of the test: compounds shifting NOX2 Amplex Red fluorescence – cell-based, HEK293-NOX2, PMA-stimulated, NOX inhibitor project, primary screen (AID 1159). Also: test concentration not given here. As to conditions: 45 min, higher = more signal, called active from +8 up or from −8 down.
The target of test [9] is NADPH oxidase 4 (Homo sapiens) (UniProt Q9NPH5). As to the kind of experiment: compounds shifting NOX4 Amplex Red fluorescence – cell-based, HEK293-NOX4, tetracycline-induced, NOX inhibitor project, primary screen (AID 1160). As to conditions: HEK293-NOX4, Amplex Red H2O2 fluorescence, 45 min; higher = more signal, called active from +8 up or from −8 down.
Test [10] deals with NADPH oxidase 5 (Homo sapiens) (UniProt Q96PH1). Nature of the test: compounds shifting NOX5 Amplex Red fluorescence – cell-based, HEK293-NOX5, NOX inhibitor project, primary screen (AID 1161). As to conditions: HEK293-NOX5, ionomycin, 45 min, higher = more signal.
The nature of test [11]: compound effects on lung adenocarcinoma cell viability – A549, calcein-AM fluorescence, 48 h, basal, profiling panel (AID 1162). Also: test concentration not given here. The conditions noted are these: higher = more signal.
Test [12] in a line: compound effects on differentiated 3T3-L1 adipocyte viability – cell-based, 3T3-L1 adipocytes, calcein-AM fluorescence, 48 h, basal, profiling panel (AID 1163). Also: test concentration not given here. The conditions noted are these: 3T3-L1 adipocytes viability, higher = more signal.
A short description of test [13]: compound effects on hepatocellular carcinoma cell viability – HepG2, calcein-AM fluorescence, 48 h, basal, profiling panel (AID 1164). Also: test concentration not given here. The conditions noted are these: higher = more signal.
The nature of test [14]: compound effects on multiple myeloma cell viability – MM1S, calcein-AM fluorescence, 48 h, basal, profiling panel (AID 1165). Also: test concentration not given here. The conditions noted are these: higher = more signal.
A short description of test [15]: calcein-AM signal in unstimulated myeloma cells – cell-based, calcein-AM fluorescence, 48 h, PK04 Diversity Set, profiling panel (AID 1166).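 Also: cells grown under basal conditions without added stimulus; test concentration not given here.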 As to conditions: RPMI8226 myeloma viability, higher = more signal.
Test [16] can be described thus: JC-1 mitochondrial signal, unstimulated HepG2 cells – cell-based, JC-1 fluorescence, 24 h, 100 nL compound, profiling panel (AID 1167). Also: test concentration not given here. The conditions noted are these: HepG2 mitochondrial potential, higher = more signal.
Test [17] in a line: JC-1 mitochondrial signal, unstimulated adipocytes – cell-based, JC-1 fluorescence, 3T3-L1 adipocytes, 24 h, 100 nL compound, profiling panel (AID 1168). Also: test concentration not given here. The conditions noted are these: JC-1 mitochondrial fluorescence, higher = more signal, called active from +8 up or from −8 down.
Test [18] can be described thus: JC-1 mitochondrial signal, unstimulated myeloma cells – cell-based, JC-1 fluorescence, RPMI8226, 24 h, 100 nL compound, profiling panel (AID 1169). Also: test concentration not given here. As to conditions: JC-1 mitochondrial potential fluorescence, higher = more signal.
Test [19] can be described thus: JC-1 mitochondrial signal, unstimulated MM1S myeloma – cell-based, JC-1 fluorescence, 24 h, 100 nL compound, profiling panel (AID 1170). Also: test concentration not given here. As to conditions: MM1S mitochondrial potential, higher = more signal.
Test [20] in a line: resazurin metabolic signal in A549 cells – cell-based, resazurin fluorescence, 24 h, PK04 Diversity Set, profiling panel (AID 1171). Also: test concentration not given here. The conditions noted are these: A549 viability, higher = more signal, called active from +8 up or from −8 down.

The source made the active and inactive calls.

NADPH oxidase 4 (Homo sapiens), sequence (Q9NPH5 whole entry, looked up): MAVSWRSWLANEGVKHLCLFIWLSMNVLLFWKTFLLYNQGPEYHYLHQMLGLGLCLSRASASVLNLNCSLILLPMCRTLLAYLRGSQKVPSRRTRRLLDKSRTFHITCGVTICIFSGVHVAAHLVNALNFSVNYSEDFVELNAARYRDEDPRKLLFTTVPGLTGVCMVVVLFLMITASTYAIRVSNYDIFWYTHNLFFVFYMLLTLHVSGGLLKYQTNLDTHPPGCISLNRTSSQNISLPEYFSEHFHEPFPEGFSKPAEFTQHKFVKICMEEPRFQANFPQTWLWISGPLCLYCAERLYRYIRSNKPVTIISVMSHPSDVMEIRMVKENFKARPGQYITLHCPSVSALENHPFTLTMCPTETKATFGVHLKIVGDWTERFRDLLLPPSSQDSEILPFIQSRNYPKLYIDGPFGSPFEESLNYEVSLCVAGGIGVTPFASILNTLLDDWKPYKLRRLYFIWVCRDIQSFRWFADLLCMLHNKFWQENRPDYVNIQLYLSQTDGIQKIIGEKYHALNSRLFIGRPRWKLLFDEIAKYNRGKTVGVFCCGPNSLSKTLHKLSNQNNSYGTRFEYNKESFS
NADPH oxidase 2 (Homo sapiens), sequence (P04839 whole entry, looked up): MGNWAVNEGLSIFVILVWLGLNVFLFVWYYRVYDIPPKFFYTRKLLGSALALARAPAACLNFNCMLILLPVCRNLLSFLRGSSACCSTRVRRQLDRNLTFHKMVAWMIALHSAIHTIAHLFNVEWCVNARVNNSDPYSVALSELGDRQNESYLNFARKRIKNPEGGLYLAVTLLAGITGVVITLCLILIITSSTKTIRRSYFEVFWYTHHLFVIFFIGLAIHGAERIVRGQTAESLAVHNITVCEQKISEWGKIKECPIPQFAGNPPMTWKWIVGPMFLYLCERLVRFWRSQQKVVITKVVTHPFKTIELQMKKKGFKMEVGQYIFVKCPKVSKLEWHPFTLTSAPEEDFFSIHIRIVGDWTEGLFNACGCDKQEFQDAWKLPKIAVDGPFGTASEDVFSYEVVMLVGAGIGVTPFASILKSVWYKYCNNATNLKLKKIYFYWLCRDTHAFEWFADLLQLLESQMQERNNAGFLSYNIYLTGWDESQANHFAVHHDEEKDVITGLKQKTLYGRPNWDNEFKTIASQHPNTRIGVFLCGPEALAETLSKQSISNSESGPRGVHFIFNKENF
NADPH oxidase 5 (Homo sapiens), sequence (Q96PH1 whole entry, looked up): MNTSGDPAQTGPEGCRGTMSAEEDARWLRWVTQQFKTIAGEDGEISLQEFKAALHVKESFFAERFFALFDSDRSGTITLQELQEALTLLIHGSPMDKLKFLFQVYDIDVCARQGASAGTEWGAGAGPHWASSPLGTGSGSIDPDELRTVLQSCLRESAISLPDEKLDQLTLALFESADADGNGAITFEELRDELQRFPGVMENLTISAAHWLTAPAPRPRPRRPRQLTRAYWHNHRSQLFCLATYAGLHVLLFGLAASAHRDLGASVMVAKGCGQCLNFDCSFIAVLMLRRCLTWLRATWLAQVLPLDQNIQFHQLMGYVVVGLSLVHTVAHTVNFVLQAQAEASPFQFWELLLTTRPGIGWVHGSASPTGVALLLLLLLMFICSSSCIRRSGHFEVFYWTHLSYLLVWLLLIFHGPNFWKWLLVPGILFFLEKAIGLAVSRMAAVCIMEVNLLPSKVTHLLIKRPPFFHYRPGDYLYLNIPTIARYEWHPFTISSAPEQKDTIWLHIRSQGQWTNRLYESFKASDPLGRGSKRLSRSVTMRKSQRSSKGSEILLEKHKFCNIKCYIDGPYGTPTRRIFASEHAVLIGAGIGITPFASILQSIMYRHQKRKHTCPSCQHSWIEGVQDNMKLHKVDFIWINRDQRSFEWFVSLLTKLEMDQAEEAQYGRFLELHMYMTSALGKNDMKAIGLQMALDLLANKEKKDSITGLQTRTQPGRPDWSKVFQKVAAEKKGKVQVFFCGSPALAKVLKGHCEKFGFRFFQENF

As to `COc1cc2c(cc1O)C(C)N(Cc1cc3c(cc1Br)OCO3)CC2` (stereo not given), the z-score in test [1] is 1.2 (inactive); in test [3], 2.87 (inactive); in test [4] it was 0.551 (inactive); in test [5], 0.117 (inactive); in test [6], 0.401 (inactive); in test [7], 0.36. The z-score in test [8] is -3.74 (inactive); in [9] it was -2.96 (inactive); in test [10], -2.91; in test [11], -0.279; in test [12] it was 0.453; in [13], -0.346. Also, the z-score in test [14] is -0.981; in [15], -0.308; in test [16], -0.378; in test [17], 0.168 (inactive); in test [18], -0.481; in test [19], 0.71. Also, the z-score in test [20] is -0.807 (inactive). The composite z-score in test [2] was -0.0196.

`C=CCNC(=O)[C@H]1[C@@H]2C(=O)O[C@@H](c3ccccc3)[C@@H](c3ccccc3)N2[C@@H](c2ccccc2OCCO)[C@]12C(=O)N(C(=O)OCCOC)c1ccc(C#CC3=CCCCC3)cc12`: the z-score in test [1] is 0.687 (inactive); in [3], 2.75 (inactive); in test [4] it was 1.32 (inactive); in test [5], -0.032 (inactive); in [6] it was 0.725 (inactive); in [7] it was -0.321. In addition, the z-score was 2.28 (inactive) in test [8]; -0.678 (inactive) in [9]; 1.58 in test [10]; -1.51 in [11]; 0.963 in [12]; -0.882 in [13]. Further, the z-score is -3.35 in test [14]; -3.88 in test [15]; 0.215 in test [16]; 1.06 (inactive) in test [17]; -0.924 in test [18]; -1.49 in test [19]. The z-score in test [20] was -1.02 (inactive). Moreover, the composite z-score in test [2] was 0.944.

Consider `COCCCNC(=O)[C@]1(CCC(=O)OC(C)(C)C)N=C(c2ccc(OCCCO)cc2)O[C@@H]1c1ccccc1`, for which the z-score in test [1] was 0.134 (inactive); in [3], 14.7 (active); in test [4] it was 1.61 (inactive); in test [5], 0.58 (inactive); in test [6], 0.57 (inactive); in test [7], -0.507. The z-score was -0.00397 (inactive) in [8]; 0.689 (inactive) in [9]; -0.139 in test [10]; 0.369 in [11]; -0.342 in test [12]; -0.797 in [13]. The z-score in [14] is 0.326; in [15], -0.0674; in test [16], -0.145; in test [17], 0.0968 (inactive); in test [18], 0.86; in [19], -0.705. The z-score in test [20] is 0.119 (inactive). The same compound had a composite z-score in [2] of -0.166.

(Values after PubChem BioAssay.)
